# In PubChem BioAssay (Tox21):
# Several values for one entry are separate records, joined by “and”; a condition that tells them apart may be missing. Equal entries are not always repeated. The source holds several records for some structures; these can differ, active in one and inactive in another. Activity calls are given as the source filed them. Entries that show only a call come without a potency. Unless noted, calls come from the whole dose curve; as a rule, active = well fitted curve in the direction sought with a large enough effect in the repeat runs; inconclusive = weak or mixed curves; inactive = no such curve, though single readings can be large; an effect the other way counts as inactive or inconclusive.
# Assays:
# [1] = qHTS assay to identify small molecule antagonists of the thyroid receptor (TR) signaling pathway - cell viability counter screen (AID 743064); note: nearly all actives have a fitted effect of over 50% in size
# In short: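 CellTiter-Fluor readout, 30 min at 37 °C/5% CO2, following 23.5 h incubation of GH3.TRE-Luc cells with test compound and 1 nM T3 (final).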
# [2] = qHTS assay to identify small molecule antagonists of the thyroid receptor (TR) signaling pathway (AID 743065); note: nearly all actives have a fitted effect of over 55% in size; note: potency is the fitted concentration of half-maximal effect
# In short: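 GH3.TRE-Luc rat pituitary cells carrying two TR response elements driving luciferase were plated for 4 h, given compound plus 1 nM T3 (final), and incubated 23.5 h at 37 C. ONE-Glo luminescence measured reporter inhibition; CellTiter-Fluor fluorescence tracked cytotoxicity.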
# [3] = system: thyroid hormone receptor (rat, GH3 cells); experiment: qHTS assay to identify small molecule agonists of the thyroid receptor (TR) signaling pathway (AID 743066; calls by dose curve)
# [4] = target: Estrogen receptor (Homo sapiens) (UniProt P03372); experiment: qHTS assay to identify small molecule antagonists of the estrogen receptor alpha (ER-alpha) signaling pathway (AID 743069; active = well fitted curve in the direction sought with a large enough effect in the signal ratio in the repeat runs, not every such curve was filed as active; inconclusive = weak or mixed curves, or effect the other way; inactive = no such curve, though single readings can be large or run the other way; the % refers to the signal ratio)
# Chain of Estrogen receptor (Homo sapiens) (P03372 whole entry, looked up): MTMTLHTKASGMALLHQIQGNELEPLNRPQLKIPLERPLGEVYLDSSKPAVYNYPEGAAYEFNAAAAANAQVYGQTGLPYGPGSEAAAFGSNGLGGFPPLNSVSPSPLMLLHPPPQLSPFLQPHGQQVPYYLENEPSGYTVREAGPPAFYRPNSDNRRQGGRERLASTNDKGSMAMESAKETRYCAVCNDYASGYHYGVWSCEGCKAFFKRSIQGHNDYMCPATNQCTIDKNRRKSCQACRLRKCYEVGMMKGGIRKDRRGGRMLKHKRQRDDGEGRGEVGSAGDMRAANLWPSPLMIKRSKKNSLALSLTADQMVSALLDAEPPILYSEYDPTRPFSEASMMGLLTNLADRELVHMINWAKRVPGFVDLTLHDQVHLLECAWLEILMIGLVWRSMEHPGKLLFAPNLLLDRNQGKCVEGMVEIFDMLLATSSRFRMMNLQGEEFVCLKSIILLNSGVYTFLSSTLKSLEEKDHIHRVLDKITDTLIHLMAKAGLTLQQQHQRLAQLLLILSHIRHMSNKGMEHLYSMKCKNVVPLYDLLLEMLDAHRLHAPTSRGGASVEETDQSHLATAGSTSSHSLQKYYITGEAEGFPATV
# In short: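 Estradiol-stimulated ER-alpha-UAS-bla HEK293 cells, 18 hr compound exposure at 37C. LiveBLAzer B/G substrate, 2 hr RT, fluorescence read.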
# [5] = qHTS assay to identify small molecule antagonists of the estrogen receptor alpha (ER-alpha) signaling pathway - cell viability counter screen (AID 743074; calls by dose curve;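 note: HEK293 cells carrying ER-alpha-UAS-bla reporter stimulated with 17beta-estradiol; nearly all actives have a fitted effect of over 45% in size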)
# [6] = target: Estrogen receptor (Homo sapiens) (UniProt P03372); experiment: qHTS assay to identify small molecule agonists of the estrogen receptor alpha (ER-alpha) signaling pathway (AID 743075; calls by dose curve;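 note: HEK293 GripTite cells with ER-alpha and UAS-driven beta-lactamase reporter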; note: potency is the fitted concentration of half-maximal effect)
# [7] = target: Estrogen receptor (Homo sapiens) (UniProt P03372); experiment: qHTS assay to identify small molecule agonists of the estrogen receptor alpha (ER-alpha) signaling pathway using the BG1 cell line (AID 743079); conditions: BG1Luc4E2 cells, ERE-luciferase agonist, 22 h; activation: at 70.3 µM (top of the series) unless noted; note: nearly all actives have a fitted effect of over 20% in size; note: potency is the fitted concentration of half-maximal effect
# [8] = qHTS assay to identify small molecule antagonists of the estrogen receptor alpha (ER-alpha) signaling pathway using the BG1 cell line (AID 743080; calls by dose curve;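 note: BG1 cells stimulated with 17beta-estradiol alongside compound; nearly all actives have a fitted effect of over 25% in size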)
# In short: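 Quantitative HTS on the Tox21 10K library: BG1 cells with endogenous ER-alpha and ERE-luciferase reporter, 17beta-estradiol stimulation, 21.5 h compound exposure, luminescence endpoint with parallel fluorescence cytotoxicity counter-read.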
# [9] = qHTS assay to identify small molecule antagonists of the estrogen receptor alpha (ER-alpha) signaling pathway using the BG1 cell line - cell viability counter screen (AID 743081);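 note: compound given together with 17beta-estradiol as the ER stimulus; nearly all actives have a fitted effect of over 45% in size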
# [10] = target: Aromatase (Homo sapiens) (UniProt P11511); experiment: qHTS assay to identify aromatase inhibitors (AID 743083); note: nearly all actives have a fitted effect of over 55% in size
# Chain of Aromatase (Homo sapiens) (P11511 whole entry, looked up): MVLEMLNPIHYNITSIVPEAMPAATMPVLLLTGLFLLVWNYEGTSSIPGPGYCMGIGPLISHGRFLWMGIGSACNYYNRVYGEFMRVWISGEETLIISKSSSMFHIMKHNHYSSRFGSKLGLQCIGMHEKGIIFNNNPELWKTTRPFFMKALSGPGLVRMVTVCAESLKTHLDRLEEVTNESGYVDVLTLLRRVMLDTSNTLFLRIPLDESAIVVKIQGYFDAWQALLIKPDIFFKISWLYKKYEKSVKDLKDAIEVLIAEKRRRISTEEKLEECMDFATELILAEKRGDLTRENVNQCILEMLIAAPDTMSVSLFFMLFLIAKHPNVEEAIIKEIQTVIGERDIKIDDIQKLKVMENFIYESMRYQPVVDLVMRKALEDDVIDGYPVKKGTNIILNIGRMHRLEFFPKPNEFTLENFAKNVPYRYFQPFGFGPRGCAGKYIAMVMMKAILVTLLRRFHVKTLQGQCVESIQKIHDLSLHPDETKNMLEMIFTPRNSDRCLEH
Structure (SMILES),Potency [1],Potency [2],Potency [3],Potency [4],Potency [5],Potency [6],Potency [7],Potency [8],Potency [9],Potency [10],"activity change, negative = cytotoxic [1]","activity, negative = inhibition [2]","activity, negative = inhibition [4]",activation [7]
OB(O)O,inactive,inactive,inactive,inactive,inactive,inactive,inactive,inactive,inactive,inactive,–,–,–,–
CC(O)CNCC(C)O (stereo not drawn),inactive,inactive,inactive,inactive,inactive,inactive,inactive,inactive,inactive,inactive,–,–,–,–
NC(=O)NC(N)=O,inactive,inactive,inactive,inactive,inactive,inactive,inactive,inactive,inactive,inactive,–,–,–,–
COC(=O)CCCCC(=O)OC,inactive,inactive,inactive,inactive,inactive,inactive,inactive,inactive,inactive,inactive,–,–,–,–
CCCCCCCCCCCC(=O)N(C)CC(=O)O,–,59.2 µM (active),inactive,–,inactive,inactive,–,inactive,inactive,inactive,15.6% [at 8.44 µM] (inactive),7.52% [at 8.44 µM] (inactive),-5.64% [at 6.71 µM] (inactive),-3.44% [at 8.47 µM] (inactive)
CCc1cccc(O)c1,inactive,inactive,inactive,inactive,inactive,inactive,inactive,inactive,inactive,inactive,–,–,–,–
CN=C(NC#N)NCCSCc1nc[nH]c1C,inactive,inactive,inactive,inactive,inactive,inactive,inactive,inactive,inactive,inactive,–,–,–,–
OC1CCCCC1,inactive,inactive,inactive,inactive,inactive,inactive,inactive,inactive,inactive,inactive,–,–,–,–
Nc1cccc(N)n1,inactive,inactive,inactive,inactive,inactive,inactive,inactive,inactive,inactive,inactive,–,–,–,–
COc1ccc([C@@H]2CC(=O)c3c(O)cc(O[C@@H]4O[C@H](CO[C@@H]5O[C@@H](C)[C@H](O)[C@@H](O)[C@H]5O)[C@@H](O)[C@H](O)[C@H]4O)cc3O2)cc1OC,inactive,inactive,inactive,inactive,inactive,inactive,inactive,inactive,inactive,inactive,–,–,–,–
O=Cc1ccc(CO)o1,inactive,inactive,inactive,inactive,inactive,inactive,inactive,inactive,inactive,inactive,–,–,–,–
OCC(O)CS (stereo not drawn),inactive,inactive,inactive,inactive,inactive,inactive,11.9 µM (active) and inactive,inactive,inactive,inactive,–,–,–,–
C1CCCNCC1,inactive,inactive,inactive,inactive,inactive,inactive,inactive,inactive,inactive,inactive,–,–,–,–
CC1(C)C(=O)N(Cl)C(=O)N1Cl,inactive,inactive,inactive,inactive,inactive,inactive,77 µM (active) and inactive,inactive,inactive,inactive,–,–,–,–
Nc1cccc(C(F)(F)F)c1,inactive,inactive,inactive,inactive,inactive,inactive,inactive,inactive,inactive,inactive,–,–,–,–
COc1c(Cl)ccc(Cl)c1C(=O)O,inactive,inactive,inactive,inactive,inactive,inactive,inactive,inactive,inactive,inactive,–,–,–,–
O=C(Cl)c1ccc(C(=O)Cl)cc1,inactive,inactive,inactive,inactive,inactive,inactive,inactive,inactive,inactive,inactive,–,–,–,–
O=C1CCCCCCCCCCC1,inactive,inactive,inactive,inactive,inactive,inactive,inactive,inactive,inactive,inactive,–,–,–,–
CCCCCCCC(=O)O,inactive,inactive,inactive,inactive,inactive,inactive,inactive,inactive,inactive,inactive,–,–,–,–
Cc1cc(C)c(O)c(C)c1,inactive,inactive,inactive,inactive,inactive,inactive,inactive,inactive,inactive,inactive,–,–,–,–
CC(C)c1ccc(C(C)C)cc1,inactive,inactive,inactive,inactive,inactive,inactive,inactive,inactive,inactive,inactive,–,–,–,–
CCCCC(=O)O,inactive,inactive,inactive,inactive,inactive,inactive,inactive and 49.1 µM (active),inactive,inactive,inactive,–,–,–,–
N#CCC(=O)O,inactive,inactive,inactive,inactive,inactive,inactive,inactive,inactive,inactive,inactive,–,–,–,–

Structure (SMILES),Potency [1],Potency [2],Potency [3],Potency [4],Potency [5],Potency [6],Potency [7],Potency [8],Potency [9],Potency [10],"activity change, negative = cytotoxic [1]","activity, negative = inhibition [2]","activity, negative = inhibition [4]",activation [7]
Cc1ccncc1,inactive,inactive,inactive,inactive,inactive,inactive,inactive,inactive,inactive,inactive,–,–,–,–
Cc1cc(C)cc(O)c1,inactive,inactive,inactive,inactive,inactive,inactive,inactive,inactive,inactive,inactive,–,–,–,–
Cc1ccccc1C=O,inactive,inactive,inactive,inactive,inactive,inactive,inactive,inactive,inactive,inactive,–,–,–,–
C=CC(C)(C)C,inactive,inactive,inactive,inactive,inactive,inactive,inactive,inactive,inactive,inactive,–,–,–,–
CCCCCCCCO,inactive,inactive,inactive,inactive,inactive,inactive,inactive,inactive,inactive,inactive,–,–,–,–
Cc1ccc(C(C)C)cc1,inactive,inactive,inactive,inactive,inactive,inactive,inactive,inactive,inactive,inactive,–,–,–,–
CC(=O)C(C)C,inactive,inactive,inactive,inactive,inactive,inactive,inactive,inactive,inactive,inactive,–,–,–,–
Cc1ccccc1Cl,inactive,inactive,inactive,inactive,inactive,inactive,inactive,inactive,inactive,inactive,–,–,–,–
CC(C)=CCC/C(C)=C/C=O,inactive,inactive,inactive,inactive,inactive,inactive,inactive,inactive,inactive,inactive,–,–,–,–
CCCCCCC(=O)O,inactive,inactive,inactive,inactive,inactive,inactive,inactive,inactive,inactive,inactive,–,–,–,–
OCC(CO)(CO)CO,inactive,inactive,inactive,inactive,inactive,inactive,inactive,inactive,inactive,inactive,–,–,–,–
CC(=O)OC/C=C(\C)CCC=C(C)C,inactive,inactive,inactive,inactive,inactive,inactive,inactive,inactive,inactive,inactive,–,–,–,–
O=[N+]([O-])c1ccccc1C(F)(F)F,inactive,inactive,inactive,inactive,inactive,inactive,inactive,inactive,inactive,inactive,–,–,–,–
CC(=O)OC(C)(C)C1CC=C(C)CC1 (stereo not drawn),inactive,inactive,inactive,inactive,inactive,inactive,inactive and 54.5 µM (active),inactive,inactive,inactive,–,–,–,–
CN1CCCC1=O,inactive,inactive,inactive,inactive,inactive,inactive,inactive,inactive,inactive,inactive,–,–,–,–
CCCCC(CC)COC(=O)c1ccc(C(=O)OCC(CC)CCCC)cc1 (stereo not drawn),inactive,inactive,inactive,–,inactive,–,–,–,inactive,inactive,–,–,–,–
Cc1ccc(C)c(S(=O)(=O)O)c1,inactive,inactive,inactive,–,inactive,–,–,–,inactive,inactive,–,–,–,–
Cc1ccc([N+](=O)[O-])cc1N,inactive,inactive,inactive,inactive,–,inactive,inactive,inactive,inactive,inactive,–,–,–,–
C[Si](C)(C)N[Si](C)(C)C,inactive,inactive,inactive,inactive,–,86.4 nM [inconclusive] (active) and inactive,inactive,inactive,inactive,inactive,–,–,–,–
Brc1ccc(Oc2ccc(Br)cc2)cc1,inactive,inactive,inactive,–,inactive,–,–,–,inactive,–,–,–,–,–
NC(N)=S,inactive,inactive,inactive,inactive,–,inactive,inactive,inactive,inactive,inactive,–,–,–,–
CC/C=C(\C(=O)N[C@@H]1C(=O)N2C(C(=O)OCOC(=O)C(C)(C)C)=C(COC(N)=O)CS[C@H]12)c1csc(N)n1,inactive,inactive,inactive,–,inactive,inactive,inactive,inactive,–,inactive,–,–,–,–
